ChEMBL document CHEMBL3433997, “St. Jude Leishmania screening dataset” (2016)

Tests used:
Assay type in all cases: functional
[1] = biological target: Solute carrier family 2, facilitated glucose transporter member 1 (Homo sapiens) (UniProt P11166); assay: ST_JUDE_LEISH: Cytotoxicity at 2uM final concentration against transgenic Leishmania Mexicana promastigotes LmGLUT1 that are glucose transport deficient and complemented with the human glucose transporter GLUT1. Activity is measured by DNA content using SYBR green in vitro
Solute carrier family 2, facilitated glucose transporter member 1 (Homo sapiens), sequence (P11166 whole entry): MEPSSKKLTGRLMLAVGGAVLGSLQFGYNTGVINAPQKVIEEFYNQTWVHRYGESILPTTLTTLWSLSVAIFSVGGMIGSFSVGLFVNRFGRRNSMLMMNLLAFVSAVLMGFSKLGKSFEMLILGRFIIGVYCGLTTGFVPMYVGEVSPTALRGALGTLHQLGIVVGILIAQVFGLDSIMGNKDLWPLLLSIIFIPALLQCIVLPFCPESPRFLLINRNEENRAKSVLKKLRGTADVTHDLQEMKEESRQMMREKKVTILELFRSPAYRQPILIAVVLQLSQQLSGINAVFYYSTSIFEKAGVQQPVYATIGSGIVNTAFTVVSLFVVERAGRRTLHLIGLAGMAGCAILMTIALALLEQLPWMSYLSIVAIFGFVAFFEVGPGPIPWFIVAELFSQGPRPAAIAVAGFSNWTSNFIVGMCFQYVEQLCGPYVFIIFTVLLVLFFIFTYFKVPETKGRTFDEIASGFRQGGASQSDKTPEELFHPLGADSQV

[2] = biological target: Hexose transporter 1 (Plasmodium falciparum) (UniProt O97467); assay: ST_JUDE_LEISH: Cytotoxicity at 2uM final concentration against transgenic Leishmania Mexicana promastigotes LmPfHT that are glucose transport deficient and complemented with the Plasmodium falciparum hexose transporter. Activity is measured by DNA content using SYBR green in vitro
[3] = biological target: Glucose transporter (Leishmania mexicana) (UniProt O61059); assay: ST_JUDE_LEISH: Cytotoxicity at 2uM final concentration against transgenic Leishmania Mexicana promastigotes LmGT2 that are glucose transport deficient and complemented with the L. Mexicana glucose transporter 2. Activity is measured by DNA content using SYBR green in vitro

Row | Structure (SMILES) | inhibition [1] | inhibition [2] | inhibition [3]
1 | COc1ccc(-c2ccc(NC(=O)c3cccc(C#N)c3)cc2)cc1CN1CCCC(C(N)=O)C1 (stereo not given) | 3.09% | 2.51% | 5.2%
2 | COc1ccc(-c2cnc(N)c(-c3nc4cc(Br)ccc4[nH]3)c2)cc1 | 9.38% | 11.3% | 6.12%
3 | O=S(=O)(Nc1cccc(CCN2CCCCC2CCN2CCCC2)c1)c1ccc(Oc2ccccc2)cc1 (stereo not given) | -2.34% | 1.13% | -1.81%
4 | c1cc(CN2CCC(CCN3CCCCC3)CC2)cc(-c2cccc(-c3nc4ccccc4[nH]3)c2)c1 | 2.17% | 2.55% | 3.39%
5 | Cc1cc2cc(/C=C/C(=O)NC3CCC(CCN4CCc5ccc(C#N)cc5CC4)CC3)ccc2[nH]1 (stereo not given) | 9.08% | 7.95% | 8.66%
6 | O=C(NCCNc1nc(NCCNC(=O)Nc2ccccc2)c2ccc(=O)n(-c3c(F)cccc3F)c2n1)Nc1ccccc1 | 2.75% | 1.99% | -0.37%
7 | Cc1ccc(NC(=O)c2ccc(CN3CCCN(Cc4cccc(O)c4)CC3)cc2)cc1 | -1.8% | -0.37% | 1.37%
8 | CCN(CC)CCN(Cc1ccc(-c2ccc(C(F)(F)F)cc2)cc1)C(=O)Cn1c(CCc2ccc(F)c(C#N)c2)nc(=O)c2ccccc21 | 6.73% | 7.67% | 8.84%
9 | COc1ccc(O)c(Cc2cnc3nc(N)nc(N)c3c2C)c1 | 12.3% | 11.2% | 11.4%
10 | O=C(Cc1cccc(Cl)c1)Nc1cccc(-c2c[nH]c3nc(Nc4cccc(OCc5ccccc5)c4)ncc23)c1 | 6.67% | 6.61% | 5.74%
11 | Cc1noc(C)c1-c1ccc2c(Nc3ccccc3C(C)(C)C)c(C(=O)NC3CCCC3)cnc2c1 | 2.07% | 1.46% | -0.58%
12 | CCCCCCCCS(=O)(=O)NCCCC1CCN(CCCCCNC(=O)C=Cc2ccc(Cl)c(Cl)c2)CC1 | 2.57% | -0.32% | 2.95%
13 | Cc1ccc(-c2cnc(N)c3cc(-c4ccnc(N)n4)ccc23)cc1 | -0.17% | -2.15% | -1.88%
14 | O=C(CCCCCNC(=O)c1ccc(O)c(-c2ccc(Cl)c(Cl)c2)c1)NCc1cccc2ccccc12 | 2.63% | 2.12% | 3.98%
15 | CCCCCc1ccc(N2C(N)=NC(N)=NC2(C)C)cc1 | 3.51% | 2.87% | 4.35%
16 | N#Cc1cccc(NC(=O)Nc2cccc(-c3cccc(-c4nc5cc(F)ccc5[nH]4)c3)c2)c1 | 9.7% | 7.87% | 8.96%
17 | COc1ccc(-c2ccc(NC(=O)c3ccc(C#N)cc3)cc2)cc1CN1CCCC1 | 1.22% | 0.11% | -3.17%
18 | CN1CC(c2ccccc2)c2cc(O)c(CN3CCCCC3)cc2CC1Cc1ccccc1 (stereo not given) | 9.54% | 7.19% | 6.78%
19 | Cn1nccc1C(=O)NCCNCc1cccc(-c2ccc(-c3nc4cc(C(F)(F)F)ccc4[nH]3)s2)c1 | 16.3% | 15.5% | 14.6%
20 | Oc1ccc(CCCNc2nc(NCc3ccccc3-c3ccccc3)nc(N3CCNCC3)n2)cc1 | -0.81% | -2.76% | 1.36%
21 | O=C(O)Cc1ccc(-c2c[nH]c3ncc(-c4cccc5ncccc45)cc23)cc1 | 2.28% | 1.77% | 0.63%
22 | CC(C)Cc1cnc2nc(N)nc(N)c2c1 | 1.42% | 2.76% | 1.4%
23 | Cc1ccc2sc(N(CCCn3ccnc3)C(=O)c3ccco3)nc2c1C | 0.64% | 2.76% | 2.79%
24 | COc1ccc(C2C(C(=O)Nc3ccc(C)c(F)c3)c3cc(OC)c(OC)cc3C(=O)N2C)cc1 (stereo not given) | 2.11% | 3.41% | 3.34%

Row | Structure (SMILES) | inhibition [1] | inhibition [2] | inhibition [3]
25 | N#Cc1cccc(NC(=O)C2=C(CCc3ccc4c(c3)OCO4)NC(=O)NC2c2cccc(C#N)c2)c1 (stereo not given) | -0.43% | 0.52% | -0.7%
26 | ON=C1CCc2cc(-c3cc(-c4ccc(OC5CCNCC5)cc4)oc3-c3ccncc3)ccc21 | 1.43% | 3.53% | -0.04%
27 | O=C(C(=O)c1ccc(Nc2ccnc3cc(-c4ccccn4)ccc23)cc1)c1ccccc1 | -1.32% | -0.47% | -2.63%
28 | COc1ccc(-c2cccc(NC(=O)c3cccc(F)c3)c2)cc1CN1CCCN(C)CC1 | 2.17% | 1.16% | -0.49%
29 | CCNC(=O)N[C@@H]1CN[C@@H](C#Cc2cc3c(Nc4ccc(OCc5cccc(F)c5)c(Cl)c4)ncnc3s2)C1 | -0.84% | -1.15% | -0.46%
30 | CN1CCN(c2ccnc3ccc(NC(=O)Nc4ccc(-c5ccncc5)c(C(F)(F)F)c4)cc23)CC1 | 11.3% | 9.91% | 10.6%
31 | OCCN1CCN(Cc2ccc(-c3ccc(-c4nc5ccccc5[nH]4)cc3)cc2)CC1 | 12.1% | 9.51% | 7.18%
32 | O=C(NCc1ccc(C(=O)NC2CCCCCC2)cc1)c1ccc(O)c(-c2ccc(Cl)c(Cl)c2)c1 | 1.17% | 1.13% | 0.44%
33 | O=c1[nH]ccc2nc(N[C@@H]3CCCNC3)nc(Nc3ccc(S(=O)(=O)N4CCOCC4)cc3)c12 | 0.92% | 2.1% | -0.68%
34 | COc1ccc(CN2CCCN(Cc3cccc(NC(=O)c4ccc5ccccc5c4)c3)CC2)cc1 | 1.59% | 1.71% | 6.07%
35 | O=C(NCCCCCN1CCC(c2c[nH]c3ccccc23)CC1)Nc1cccc(C(F)(F)F)c1 | -1.78% | -2.05% | -2.66%
36 | CC(C)(C)OC(=O)NCc1ccc(Nc2nnc(-c3cccc(C(=O)NCc4cc(C(F)(F)F)cc(C(F)(F)F)c4)c3)o2)cc1 | 7.94% | 7.58% | 5.41%
37 | CC(C)c1cc2c(cc1O)C(Cc1ccccc1Cl)N(C)CC2 (stereo not given) | 2.73% | -0.25% | 0.89%
38 | O=C(N1CCN(c2ccnc3cc4c(cc23)N(Cc2ccccc2)CC4)CC1)C(F)(F)F | 2.23% | 3.24% | 4.39%
39 | Cc1ccc(NC(=O)c2ccc(Cl)cc2)cc1-c1ccc(C(=O)Nc2ccncc2)cc1 | -1.61% | 1.31% | 0.29%
40 | OC1CCCN(Cc2cccc(-c3ccc(-c4nc5cc(F)ccc5[nH]4)cc3)c2)C1 (stereo not given) | 4.24% | 3.92% | 4.6%
41 | CNC(=O)c1cc(F)c(F)cc1Nc1nc(Nc2cccc(CS(C)(=O)=O)c2)ncc1Cl | 1.41% | 1.35% | 2.49%
42 | CCCN1CCC(c2c[nH]c3ccc(NC(=O)Nc4cccc(Cl)c4Cl)cc23)CC1 | 3.84% | 2.45% | 4.47%
43 | CC(=O)c1ccc(-c2ccc(C(=O)NCCCCN3CCC(c4ccc5c(c4O)CCCC5)CC3)cc2)cc1 | 3.01% | 3.4% | 1.3%
44 | CC1(C)NC(N)=NC(=N)N1OCCCCCOc1ccccc1 | 0.42% | 0.8% | 1.28%
45 | CCOc1cc(C(=O)NC2CCN(Cc3ccccc3)CC2)ccc1-c1nc2cc(Cl)c(Cl)cc2[nH]1 | 2.82% | 5.07% | -0.27%
46 | O=C(NCc1ccc(F)cc1)Nc1cccc(-c2ccc(-c3nc4cc(F)ccc4[nH]3)cc2)c1 | 6.43% | 7.78% | 7.37%
47 | CCOc1cc(C)ccc1C1CCN(CCCCNC(=O)c2cccc(-c3ccc(C(F)(F)F)cc3)c2)CC1 | 1.54% | 2.27% | 2.69%
48 | Cc1noc(C)c1-c1ccc2c(Nc3ccccc3N3CCOCC3)c(C(=O)NCc3ccccc3)cnc2c1 | 8.19% | 5.91% | 1.84%

Row | Structure (SMILES) | inhibition [1] | inhibition [2] | inhibition [3]
49 | O=C(CSc1nc2ccc([N+](=O)[O-])cc2s1)Nc1ccccc1-c1ccccc1 | -0.42% | -0.44% | -1.03%
50 | O=C(Nc1ccc(Cl)cc1)Nc1ccc(Cn2ncc(N3CCCNCC3)c(Cl)c2=O)cc1 | 2.02% | 5.96% | 2.56%
51 | Cc1ccc2c(=O)cc(CCc3cccc(F)c3F)n(CC(=O)N(Cc3ccc(-c4ccc(C(F)(F)F)cc4)cc3)C3CCN(C(C)C)CC3)c2n1 | -2.51% | -0.71% | -1.8%
52 | COc1ccc(CNCc2ccccc2)cc1-c1ccc(OC)c(S(=O)(=O)NCCN2CCCC2)c1 | -0.27% | -0.09% | 3.45%
53 | Cc1ccccc1C1CCN(C2CCC(NC(=O)C3=Cc4cc(Cl)ccc4OC3)CC2)CC1 (stereo not given) | -3.31% | 2.37% | 1.59%
54 | CC(C)CCNc1nc(NCc2ccccc2)c2cc(O)ccc2n1 | 5.89% | 5.74% | 1.03%
55 | CCOC(=O)c1ccc(NC(=O)N(Cc2ccc(-c3ccc(CN4CCNCC4)cc3)cc2)Cc2cccnc2)cc1 | 2.01% | 2.09% | 0.48%
56 | Cc1[nH]c(C)c(-c2cccc(-c3ccc(OC(F)(F)F)cc3)c2)c(=O)c1Br | 1.89% | 4.46% | -1.64%
57 | O=C(Nc1ccc(Cl)cc1)N[C@H]1CCN(Cc2ccc(OCCCN3CCCCC3)cc2)C1 | -0.92% | 1.45% | 0.1%
58 | N=C(N)Nc1ccc(NC(=O)Nc2ccc(NC(=N)N)cc2)cc1 | 0.9% | 0.77% | 0.04%
59 | COc1ccc(C(=O)CCc2ccc(O)cc2)cc1 | 1.26% | 1.48% | 2.43%
60 | Cc1cccc2nc(-c3ccc(-c4ccc(CNCCCN5CCCC5=O)cc4)s3)[nH]c12 | 2.02% | 3.54% | 3.25%
61 | O=C(/C=C/c1ccccc1O)N1CCC(CCN2CCC(c3c[nH]c4ccccc34)CC2)CC1 | -5.26% | -3.35% | -2.57%
62 | CCOC(=O)c1ccc(N2CCCCC2)c(NC(=O)C(Cl)(Cl)Cl)c1 | -2.66% | -0.39% | -1.19%
63 | CCCCCCN1CCC(CNCc2cccc([N+](=O)[O-])c2)CC1 | 5.28% | 9.36% | 5.95%
64 | CCCCCCN1CCCN(Cc2cccc(NC(=O)c3cc4ccccc4s3)c2)CC1 | 2.73% | 3.42% | 0.46%
65 | COc1ccc(CC2(c3ccc(F)cc3)N=C(N)N(CCCc3ccc4c(c3)OCO4)C2=O)cc1 (stereo not given) | 4% | 5.58% | 5.39%
66 | O=S(=O)(Nc1cccc(CCN2CCC(N3CCCCC3)CC2)c1)c1cccc2ccccc12 | 4.59% | 2.76% | 3.28%
67 | CN(C)Cc1ccc(-c2cccc(NC(=O)c3cccc(Cl)c3)c2)cc1 | 2.44% | 1.66% | 1.39%
68 | COc1ccc(CNCc2ccc(-c3ccc(-c4nc5ccccc5[nH]4)cc3)cc2)cc1 | 17.8% | 14.9% | 10.5%
69 | c1cc(CN2CCCCC2)cc(-c2ccc(-c3nc4ccccc4[nH]3)cc2)c1 | -0.4% | 2.76% | -1.06%
70 | COc1ccc(-c2ccc(NC(=O)c3cccc(F)c3)cc2)cc1CN1CCCN(C)CC1 | 4.26% | 2.56% | -2.3%
